# Test results taken from paper PMC11006913.
# Residue numbers refer to the chain shown, from its start.
# Legend:
# Experiment in all cases: PBM; 200 nM protein, PBS
# Conditions in all cases: dsDNA, one strand shown
# [1] = biological target: SHOX (Homo sapiens, UniProt O15266 103-189)
# [2] = biological target: HOXB4 (Homo sapiens, UniProt P17483 148-234)
# [3] = biological target: HOXB4 (Homo sapiens, UniProt P17483 148-234, V174I)
# [4] = biological target: PROP1 (Homo sapiens, UniProt O75360 56-141)
# [5] = biological target: PROP1 (Homo sapiens, UniProt O75360 56-141, R99H)
# [6] = biological target: PROP1 (Homo sapiens, UniProt O75360 56-141, F88S)
# [7] = biological target: T1, NKX2-6 (Homo sapiens, UniProt A6NCS4 118-204)
# T1 sequence: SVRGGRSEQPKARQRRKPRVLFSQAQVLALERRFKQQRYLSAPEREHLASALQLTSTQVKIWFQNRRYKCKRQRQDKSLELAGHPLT
# [8] = biological target: T2, NKX2-6 (Homo sapiens, UniProt A6NCS4 118-204, F151L)
# T2 sequence: T1 sequence with F34L
# [9] = biological target: CRX (Homo sapiens, UniProt O43186 26-111)
# [10] = biological target: CRX (Homo sapiens, UniProt O43186 26-111, E42D)
# [11] = biological target: PITX2 (Homo sapiens, UniProt Q99697 72-157)
# [12] = biological target: CRX (Homo sapiens, UniProt O43186 26-111, R41L)
# [13] = biological target: MSX2 (Homo sapiens, UniProt P35548 130-214, R199I)
# [14] = biological target: SHOX (Homo sapiens, UniProt O15266 103-189, R173C)
# [15] = biological target: MSX2 (Homo sapiens, UniProt P35548 130-214)
# [16] = biological target: MSX2 (Homo sapiens, UniProt P35548 130-214, F161Y)
# [17] = biological target: HOXA7 (Homo sapiens, UniProt P31268 116-202)
# [18] = biological target: HOXA7 (Homo sapiens, UniProt P31268 116-202, W177C)
# [19] = biological target: NKX3-2 (Homo sapiens, UniProt P78367 192-278, P234S)
# [20] = biological target: NKX3-2 (Homo sapiens, UniProt P78367 192-278)
# [21] = biological target: T3, SIX6 (Homo sapiens, UniProt O95475 114-200, L167I)
# T3 sequence: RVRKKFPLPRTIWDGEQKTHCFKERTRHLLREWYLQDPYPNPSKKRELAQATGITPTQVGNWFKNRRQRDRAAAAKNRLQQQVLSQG
# [22] = biological target: T4, SIX6 (Homo sapiens, UniProt O95475 114-200, L143V)
# T4 sequence: T3 sequence with L30V, I54L
# [23] = biological target: T5, SIX6 (Homo sapiens, UniProt O95475 114-200, H141N)
# T5 sequence: T3 sequence with H28N, I54L
# [24] = biological target: T6, SIX6 (Homo sapiens, UniProt O95475 114-200, T165P)
# T6 sequence: T3 sequence with T52P, I54L
# [25] = biological target: T7, SIX6 (Homo sapiens, UniProt O95475 114-200, L167M)
# T7 sequence: T3 sequence with I54M
# [26] = biological target: T8, SIX6 (Homo sapiens, UniProt O95475 114-200, L143M)
# T8 sequence: T3 sequence with L30M, I54L
# [27] = biological target: T9, SIX6 (Homo sapiens, UniProt O95475 114-200, L143I)
# T9 sequence: T3 sequence with L30I, I54L
# [28] = biological target: T10, SIX6 (Homo sapiens, UniProt O95475 114-200, T165G)
# T10 sequence: T3 sequence with T52G, I54L
# [29] = biological target: T11, SIX6 (Homo sapiens, UniProt O95475 114-200, T139Q)
# T11 sequence: T3 sequence with T26Q, I54L
# [30] = biological target: T12, SIX6 (Homo sapiens, UniProt O95475 114-200, T165A)
# T12 sequence: T3 sequence with T52A, I54L
# [31] = biological target: T13, SIX6 (Homo sapiens, UniProt O95475 114-200, L167V)
# T13 sequence: T3 sequence with I54V
# [32] = biological target: T14, SIX6 (Homo sapiens, UniProt O95475 114-200)
# T14 sequence: T3 sequence with I54L
# [33] = biological target: T15, SIX6 (Homo sapiens, UniProt O95475 114-200, T165I)
# T15 sequence: T3 sequence with T52I, I54L
# [34] = biological target: HOXA4 (Homo sapiens, UniProt Q00056 201-287, W262R)
# [35] = biological target: HOXA4 (Homo sapiens, UniProt Q00056 201-287, R217L)
# [36] = biological target: HOXA4 (Homo sapiens, UniProt Q00056 201-287)
# [37] = biological target: HOXA4 (Homo sapiens, UniProt Q00056 201-287, W262F)
# HOXA4 (Homo sapiens, UniProt Q00056 201-287, W262F), sequence (Q00056 201-287 W262F): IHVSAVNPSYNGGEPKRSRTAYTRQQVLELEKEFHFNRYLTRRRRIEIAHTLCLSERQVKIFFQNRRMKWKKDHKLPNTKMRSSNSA
# CRX (Homo sapiens, UniProt O43186 26-111), sequence (O43186 26-111): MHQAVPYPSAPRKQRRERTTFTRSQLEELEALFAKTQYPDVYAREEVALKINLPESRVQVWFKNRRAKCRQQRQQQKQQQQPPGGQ
# CRX (Homo sapiens, UniProt O43186 26-111, E42D), sequence (O43186 26-111 E42D): as the sequence (O43186 26-111) above, with E17D counted along it
# SHOX (Homo sapiens, UniProt O15266 103-189), sequence (O15266 103-189): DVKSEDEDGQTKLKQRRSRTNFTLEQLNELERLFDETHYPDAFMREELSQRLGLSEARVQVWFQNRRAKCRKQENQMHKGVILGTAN
# SHOX (Homo sapiens, UniProt O15266 103-189, R173C), sequence (O15266 103-189 R173C): as the sequence (O15266 103-189) above, with R71C counted along it
# CRX (Homo sapiens, UniProt O43186 26-111, R41L), sequence (O43186 26-111 R41L): as the sequence (O43186 26-111) above, with R16L counted along it
# HOXB4 (Homo sapiens, UniProt P17483 148-234), sequence (P17483 148-234): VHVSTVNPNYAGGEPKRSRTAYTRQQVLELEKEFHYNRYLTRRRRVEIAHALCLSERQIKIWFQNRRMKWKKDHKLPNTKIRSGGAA
# MSX2 (Homo sapiens, UniProt P35548 130-214), sequence (P35548 130-214): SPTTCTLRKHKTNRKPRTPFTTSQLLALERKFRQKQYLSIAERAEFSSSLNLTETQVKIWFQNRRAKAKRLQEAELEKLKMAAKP
# HOXB4 (Homo sapiens, UniProt P17483 148-234, V174I), sequence (P17483 148-234 V174I): as the sequence (P17483 148-234) above, with V27I counted along it
# MSX2 (Homo sapiens, UniProt P35548 130-214, F161Y), sequence (P35548 130-214 F161Y): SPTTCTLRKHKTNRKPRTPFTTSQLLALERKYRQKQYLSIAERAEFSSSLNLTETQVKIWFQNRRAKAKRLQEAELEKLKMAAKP
# MSX2 (Homo sapiens, UniProt P35548 130-214, R199I), sequence (P35548 130-214 R199I): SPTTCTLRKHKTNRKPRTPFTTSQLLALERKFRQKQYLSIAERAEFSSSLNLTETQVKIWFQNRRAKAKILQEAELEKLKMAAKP
# HOXA4 (Homo sapiens, UniProt Q00056 201-287), sequence (Q00056 201-287): as the sequence (Q00056 201-287 W262F) above, with F62W counted along it
# NKX3-2 (Homo sapiens, UniProt P78367 192-278), sequence (P78367 192-278): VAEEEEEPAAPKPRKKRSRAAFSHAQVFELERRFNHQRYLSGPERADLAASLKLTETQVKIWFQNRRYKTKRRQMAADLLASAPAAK
# PROP1 (Homo sapiens, UniProt O75360 56-141), sequence (O75360 56-141): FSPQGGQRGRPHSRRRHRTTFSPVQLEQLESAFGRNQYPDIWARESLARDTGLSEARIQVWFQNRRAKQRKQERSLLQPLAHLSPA
# NKX3-2 (Homo sapiens, UniProt P78367 192-278, P234S), sequence (P78367 192-278 P234S): as the sequence (P78367 192-278) above, with P43S counted along it
# HOXA4 (Homo sapiens, UniProt Q00056 201-287, W262R), sequence (Q00056 201-287 W262R): as the sequence (Q00056 201-287 W262F) above, with F62R counted along it
# HOXA4 (Homo sapiens, UniProt Q00056 201-287, R217L), sequence (Q00056 201-287 R217L): as the sequence (Q00056 201-287 W262F) above, with R17L, F62W counted along it
# HOXA7 (Homo sapiens, UniProt P31268 116-202, W177C), sequence (P31268 116-202 W177C): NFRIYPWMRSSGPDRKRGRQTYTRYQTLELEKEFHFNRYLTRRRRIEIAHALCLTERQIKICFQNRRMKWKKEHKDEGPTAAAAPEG
# HOXA7 (Homo sapiens, UniProt P31268 116-202), sequence (P31268 116-202): as the sequence (P31268 116-202 W177C) above, with C62W counted along it
# PROP1 (Homo sapiens, UniProt O75360 56-141, F88S), sequence (O75360 56-141 F88S): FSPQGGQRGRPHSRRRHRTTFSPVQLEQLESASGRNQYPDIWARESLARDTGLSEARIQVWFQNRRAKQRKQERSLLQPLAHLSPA
# PROP1 (Homo sapiens, UniProt O75360 56-141, R99H), sequence (O75360 56-141 R99H): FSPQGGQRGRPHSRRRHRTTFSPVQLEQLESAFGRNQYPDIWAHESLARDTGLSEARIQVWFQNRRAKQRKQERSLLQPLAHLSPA
sequence,measurement,setting,value
GATTGAGA,binding signal,[1],"8.1 upbm affinity estimate (log intensity, higher = more binding, comparable within an allelic series)"
GTGCTTAA,binding signal,[1],"9.04 upbm affinity estimate (log intensity, higher = more binding, comparable within an allelic series)"
GGATTCCC,binding signal,[2],"7.58 upbm affinity estimate (log intensity, higher = more binding, comparable within an allelic series)"
same,binding signal,[3],"7.52 upbm affinity estimate (log intensity, higher = more binding, comparable within an allelic series)"
same,binding signal,[4],"6.63 upbm affinity estimate (log intensity, higher = more binding, comparable within an allelic series)"
same,binding signal,[5],"6.7 upbm affinity estimate (log intensity, higher = more binding, comparable within an allelic series)"
same,binding signal,[6],"6.49 upbm affinity estimate (log intensity, higher = more binding, comparable within an allelic series)"
CATATGGG,binding signal,[1],"7.77 upbm affinity estimate (log intensity, higher = more binding, comparable within an allelic series)"
CCCGAGCC,binding signal,[2],"7.67 upbm affinity estimate (log intensity, higher = more binding, comparable within an allelic series)"
same,binding signal,[3],"7.83 upbm affinity estimate (log intensity, higher = more binding, comparable within an allelic series)"
same,binding signal,[7],"9.42 upbm affinity estimate (log intensity, higher = more binding, comparable within an allelic series)"
same,binding signal,[8],"9.3 upbm affinity estimate (log intensity, higher = more binding, comparable within an allelic series)"
CTATCATC,binding signal,[1],"8.16 upbm affinity estimate (log intensity, higher = more binding, comparable within an allelic series)"
ATTATCCA,binding signal,[1],"9.69 upbm affinity estimate (log intensity, higher = more binding, comparable within an allelic series)"
CGGATTAG,binding signal,[1],"8.9 upbm affinity estimate (log intensity, higher = more binding, comparable within an allelic series)"
same,binding signal,[9],"13.6 upbm affinity estimate (log intensity, higher = more binding, comparable within an allelic series)"
same,binding signal,[10],"13.7 upbm affinity estimate (log intensity, higher = more binding, comparable within an allelic series)"
same,binding signal,[11],"13.2 upbm affinity estimate (log intensity, higher = more binding, comparable within an allelic series)"
same,binding signal,[12],"13.4 upbm affinity estimate (log intensity, higher = more binding, comparable within an allelic series)"
CCTGCCTC,binding signal,[1],"7.13 upbm affinity estimate (log intensity, higher = more binding, comparable within an allelic series)"
same,binding signal,[9],"8.19 upbm affinity estimate (log intensity, higher = more binding, comparable within an allelic series)"
same,binding signal,[10],"8.2 upbm affinity estimate (log intensity, higher = more binding, comparable within an allelic series)"
same,binding signal,[13],"9.6 upbm affinity estimate (log intensity, higher = more binding, comparable within an allelic series)"
same,binding signal,[14],"7.13 upbm affinity estimate (log intensity, higher = more binding, comparable within an allelic series)"
same,binding signal,[15],"9.51 upbm affinity estimate (log intensity, higher = more binding, comparable within an allelic series)"
same,binding signal,[16],"9.51 upbm affinity estimate (log intensity, higher = more binding, comparable within an allelic series)"
same,binding signal,[12],"8.18 upbm affinity estimate (log intensity, higher = more binding, comparable within an allelic series)"
GCCTCGCC,binding signal,[1],"7.06 upbm affinity estimate (log intensity, higher = more binding, comparable within an allelic series)"
same,binding signal,[9],"8.26 upbm affinity estimate (log intensity, higher = more binding, comparable within an allelic series)"
same,binding signal,[17],"8.38 upbm affinity estimate (log intensity, higher = more binding, comparable within an allelic series)"
same,binding signal,[10],"8.29 upbm affinity estimate (log intensity, higher = more binding, comparable within an allelic series)"
same,binding signal,[13],"9.34 upbm affinity estimate (log intensity, higher = more binding, comparable within an allelic series)"
same,binding signal,[14],"7.02 upbm affinity estimate (log intensity, higher = more binding, comparable within an allelic series)"
same,binding signal,[15],"9.36 upbm affinity estimate (log intensity, higher = more binding, comparable within an allelic series)"
same,binding signal,[16],"9.46 upbm affinity estimate (log intensity, higher = more binding, comparable within an allelic series)"
same,binding signal,[18],"8.26 upbm affinity estimate (log intensity, higher = more binding, comparable within an allelic series)"
same,binding signal,[19],"10.6 upbm affinity estimate (log intensity, higher = more binding, comparable within an allelic series)"
same,binding signal,[12],"8.24 upbm affinity estimate (log intensity, higher = more binding, comparable within an allelic series)"
same,binding signal,[20],"10.4 upbm affinity estimate (log intensity, higher = more binding, comparable within an allelic series)"
CGACCGCC,binding signal,[1],"7.14 upbm affinity estimate (log intensity, higher = more binding, comparable within an allelic series)"
same,binding signal,[21],"8.99 upbm affinity estimate (log intensity, higher = more binding, comparable within an allelic series)"
same,binding signal,[22],"8.82 upbm affinity estimate (log intensity, higher = more binding, comparable within an allelic series)"
same,binding signal,[23],"8.95 upbm affinity estimate (log intensity, higher = more binding, comparable within an allelic series)"
same,binding signal,[24],"8.87 upbm affinity estimate (log intensity, higher = more binding, comparable within an allelic series)"
same,binding signal,[25],"9.03 upbm affinity estimate (log intensity, higher = more binding, comparable within an allelic series)"
same,binding signal,[26],"8.84 upbm affinity estimate (log intensity, higher = more binding, comparable within an allelic series)"
same,binding signal,[27],"8.91 upbm affinity estimate (log intensity, higher = more binding, comparable within an allelic series)"
same,binding signal,[28],"9.05 upbm affinity estimate (log intensity, higher = more binding, comparable within an allelic series)"
same,binding signal,[29],"8.92 upbm affinity estimate (log intensity, higher = more binding, comparable within an allelic series)"
same,binding signal,[30],"8.95 upbm affinity estimate (log intensity, higher = more binding, comparable within an allelic series)"
same,binding signal,[14],"7.26 upbm affinity estimate (log intensity, higher = more binding, comparable within an allelic series)"
same,binding signal,[31],"8.84 upbm affinity estimate (log intensity, higher = more binding, comparable within an allelic series)"
same,binding signal,[32],"8.95 upbm affinity estimate (log intensity, higher = more binding, comparable within an allelic series)"
same,binding signal,[33],"9.02 upbm affinity estimate (log intensity, higher = more binding, comparable within an allelic series)"
CCCCGGGA,binding signal,[1],"7.25 upbm affinity estimate (log intensity, higher = more binding, comparable within an allelic series)"
same,binding signal,[34],"9.71 upbm affinity estimate (log intensity, higher = more binding, comparable within an allelic series)"
same,binding signal,[35],"9.86 upbm affinity estimate (log intensity, higher = more binding, comparable within an allelic series)"
same,binding signal,[14],"7.27 upbm affinity estimate (log intensity, higher = more binding, comparable within an allelic series)"
same,binding signal,[36],"9.8 upbm affinity estimate (log intensity, higher = more binding, comparable within an allelic series)"
same,binding signal,[37],"9.99 upbm affinity estimate (log intensity, higher = more binding, comparable within an allelic series)"
